# Bioassay records from PubChem BioAssay.
# USP28 block – inhibitors of human USP28 deubiquitinase; Ubiquitin carboxyl-terminal hydrolase 28 (Homo sapiens), Q96RU2; purified USP28, Ub-rhodamine cleavage fluorescence, 30 min; inhibition, % at 25 µM; actives 3% (n = 47,000)
# USP8 block – inhibitors of human USP8 deubiquitinase. inhibition, % at 20 µM. purified USP8, Ub-rhodamine cleavage fluorescence, 30 min. actives 4.2% (n = 47,000)
# USP30 block – inhibitors of human USP30 deubiquitinase; Ubiquitin carboxyl-terminal hydrolase 30 (Homo sapiens), Q70CQ3; inhibition, % at 25 µM; purified USP30, Ub-rhodamine cleavage fluorescence; actives 5.3% (n = 47,000)
# USP17 inh – inhibitors of human USP17 deubiquitinase; inhibition, % at 50 µM; purified USP17, Ub-rhodamine cleavage fluorescence, 3 h; actives 6.5% (n = 47,000); AID 1645855, 2021; Ubiquitin carboxyl-terminal hydrolase 17-like protein 5 (Homo sapiens), A8MUK1
# Target sequence (A8MUK1 whole entry, looked up): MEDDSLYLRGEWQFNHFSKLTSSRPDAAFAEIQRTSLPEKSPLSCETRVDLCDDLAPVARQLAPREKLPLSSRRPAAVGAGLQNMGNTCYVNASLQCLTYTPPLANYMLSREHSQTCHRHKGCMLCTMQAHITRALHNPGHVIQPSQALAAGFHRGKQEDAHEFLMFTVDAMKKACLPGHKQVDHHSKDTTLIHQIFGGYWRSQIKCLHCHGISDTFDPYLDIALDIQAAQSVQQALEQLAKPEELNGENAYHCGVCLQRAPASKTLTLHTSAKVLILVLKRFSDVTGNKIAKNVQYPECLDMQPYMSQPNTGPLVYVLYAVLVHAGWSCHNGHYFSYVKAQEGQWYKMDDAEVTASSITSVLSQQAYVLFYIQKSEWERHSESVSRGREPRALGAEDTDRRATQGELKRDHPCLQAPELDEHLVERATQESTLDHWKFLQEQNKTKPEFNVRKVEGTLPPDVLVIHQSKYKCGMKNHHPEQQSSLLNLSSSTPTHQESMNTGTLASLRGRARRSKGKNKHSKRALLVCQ
# USP10 block – inhibitors of human USP10 deubiquitinase; Ubiquitin carboxyl-terminal hydrolase 10 (Homo sapiens), Q14694; purified USP10, Ub-rhodamine fluorescence, 60 min; inhibition, % at 20 µM; actives 1.1% (n = 47,000)
# Hits are given with their value; – = inactive; · = no result given. An excerpt weighted towards active compounds, which were near 14% of everything screened. Cut-off read from the data, not from the text of the source: active = inhibition above about 30%; inactive = the rest.
SMILES,USP28 block,USP8 block,USP30 block,USP17 inh,USP10 block
NC(=O)c1nc(C2CCCCC2)nc2c1[nH]c(=O)n2-c1ccc2c(c1)OCO2,–,–,–,–,–
CC(NC(=O)CSc1nc2ccccc2[nH]1)c1ccc2c(c1)OCO2 (centres undefined),–,–,–,–,–
COc1cc(C)ccc1-n1c(-c2ccc(F)cc2)cn2c3c(=O)n(C)c(=O)n(C)c3nc12,–,–,39,43,–
COc1ccc(-c2nc3ncc4c(=O)n(CC5CCCO5)ccc4n3n2)cc1 (centres undefined),–,–,–,–,–
O=C(OC(C(=O)c1c[nH]c2ccccc12)c1ccccc1)c1ccc(S(=O)(=O)N2CCCC2)cc1 (centres undefined),–,–,–,–,–
Cc1cc(C#N)c2c(C)ccc(C(C)C)cc1-2,57.9,–,–,–,–
O=C(NCc1ccc(Cl)cc1)C1Cc2c(ccc3ccccc23)O1 (centres undefined),–,–,–,–,–
CCCN1CCN(c2nnc(-c3nnc(C)o3)c3ccccc23)CC1,–,–,–,–,–
COc1cccc(Cn2nc(C(=O)O)c3ccccc3c2=O)c1,38.3,–,–,–,–
CCn1c(COc2ccccc2OC)nnc1SCc1ccccc1,–,–,–,–,–
CSc1ccccc1NC(=O)c1ccc(-n2cccn2)nn1,–,–,41.0,61.9,–
O=C(Nc1cccc(C(=O)NC2CC2)c1)c1ccc2c(c1)CC(c1ccccc1)OC2=O (centres undefined),–,–,–,–,–
Oc1ccc(-c2nc3c4cnn(-c5ccc(Cl)cc5)c4ncn3n2)cc1,·,–,·,32.3,–
COc1ccc(NC(=O)c2ccco2)cc1NC(=O)c1ccc(F)cc1,–,–,–,–,–
O=C(CCCN1C(=O)c2cccc3cccc(c23)C1=O)OCC(=O)N1CCOCC1,–,–,–,–,–
Cc1ccccc1C(=O)N1CCC2(CC1)OCCN2S(=O)(=O)c1ccccc1,–,–,–,–,–
O=C(O)c1nccnc1C(=O)N1CCc2ccccc2C1,46.5,91.1,–,77.7,–
O=C(NCc1ccncc1)C1CCCN(c2ncnc3nc[nH]c23)C1 (centres undefined),–,–,–,–,–
Cc1nn(-c2ccc(Cl)cc2)c2[nH]c(=O)c(CNCc3ccc(F)cc3)cc12,–,76,–,–,–
Cc1nc2scc(C)n2c(=O)c1NC(=O)Cc1cccc(F)c1,–,–,–,–,–
Cc1ccc2[nH]cc(S(=O)(=O)c3cc(F)cc(F)c3)c(=O)c2c1,–,98,–,–,–
CCC(=O)N1CC(C(=O)Nc2ccc(F)cc2)C2(CCOCC2)C1 (centres undefined),–,–,–,–,–
O=C1C=C(N2CCCCC2)C(=O)N1c1ccc(Cl)cc1,·,–,·,–,–
COc1ccc(NC(=O)CC(C)CC(=O)Nc2ccc(C(C)C)cc2)c(OC)c1 (centres undefined),–,–,–,45.8,–
Cc1cccc(CCNC(=O)c2ccc(CNS(=O)(=O)c3ccc(F)cc3)cc2)c1,–,–,34,–,–
SMILES,USP28 block,USP8 block,USP30 block,USP17 inh,USP10 block
Cc1cc(C(=O)N2CCOCC2)c2cccc(Cl)c2n1,–,–,–,–,–
COc1c(O)cc(CC(=O)O)c(C(C)=O)c1O,79,–,34,81,–
O=C(Cn1c(=O)[nH]c2ccccc2c1=O)N1CCN(c2ccc(Cl)cc2)CC1,–,–,–,–,–
CCCCc1ccc(NC(=O)CCn2ccc(=O)[nH]c2=O)cc1,–,–,–,–,–
COCCNC(=O)C1CCCN(c2ncnc3nn(-c4ccccc4)cc23)C1 (centres undefined),–,–,–,–,–
O=C(NCc1ccc(CN2CCCC2)cc1)c1cc2ccccc2[nH]c1=O,–,–,–,65,–
CNS(=O)(=O)c1ccc(Nc2ccc3c(c2)OCO3)c([N+](=O)[O-])c1,–,–,–,–,–
COC1C(CO)O[C@@H](O[C@H](C[C@@]2(C)[C@H](C)CCC(=O)[C@@H]2C)/C(C)=C/Cc2c(O)c(Cl)c(C)c(C=O)c2O)C(O)C1O (some centres undefined),–,–,–,–,–
Cc1cccc(NC(=O)c2ccn(COc3ccc(F)cc3F)n2)c1C,51,–,–,–,–
COc1ccc(NC(=O)c2cccc3[nH]cc(CN4CCSCC4)c23)cc1,–,60.6,–,–,–
Cc1cc(=O)[nH]c(-n2nc(C)c(CCC(=O)Nc3cccc(F)c3)c2C)n1,–,–,–,–,–
COc1ccccc1N1CCN(C(=O)c2ccc3c(=O)n(CCc4ccccc4)c(=O)[nH]c3c2)CC1,–,–,35,–,40
CC(=O)N1CCc2nnc(C3CCN(Cc4ccccc4C)CC3)n2CC1,–,–,–,–,–
CC1=C(C)C(c2c(-c3ccc(C)cc3)[nH]c3ccccc23)N(C(C)(C)C)C1=O (centres undefined),–,90,–,94,41
Cc1ccc(NC(=O)c2cc(=O)n(C)c3c2c(=O)n(C)c(=O)n3C)c(C)c1,–,–,61.1,–,–
COc1cc(C(=O)OCc2csc(-c3ccccc3)n2)ccc1OCC(=O)Nc1ccc(F)cc1,–,–,–,49,–
O=C(Nc1ccccc1Cl)N(CCc1ccccc1)Cc1cc2cc3c(cc2[nH]c1=O)OCCO3,–,–,–,–,–
Oc1cc(OCc2cccc(C(F)(F)F)c2)ccc1-c1ccn[nH]1,81,75,–,42,–
C=C(C)[C@@H]1CC[C@]2(C)C(=C(C)C(=O)C[C@H]2O)C1,–,–,–,–,–
CC(=O)Nc1cc(-c2cnn(C)c2)cn2c(-c3cnn(C)c3)cnc12,–,–,–,–,–
Cn1c(SCCOc2ccc(Cl)cc2)nnc1-c1ccc2c(c1)OCCO2,–,–,54.0,–,–
CC(CNC(=O)c1nc(-c2ccc3c(c2)OCC(=O)N3C)no1)c1ccccc1 (centres undefined),39,–,–,–,–
CN1C(=O)COc2ccc(NC(=O)c3cc(-c4ccccc4)on3)cc21,–,–,–,74,–
COc1cccc(NC(=O)c2cnc3c(c2)c(=O)n(C)c(=O)n3C)c1,41,–,71,–,–
Fc1ccccc1-n1ccnc1N1CCNCC1,–,–,–,–,–
Cc1c(C)c2ccc(OCC(=O)N3CCC(Cc4ccccc4)CC3)cc2oc1=O,42,–,48,–,–
